# Source: PubChem BioAssay
# This is a sample that favours compounds with a hit; in the whole collection about 19% have one here.
# Pf growth 96h: P. falciparum growth inhibition at 96 hours | P. falciparum luciferase reporter growth, 96 h | Potency, µM (highest dose often 28.7 µM), usual class: inhibitors | hit rate 6.9% among 320,000 | AID 504834
#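 Compounds incubated with erythrocytes infected by luciferase-expressing P. falciparum (2% hematocrit, 0.05% parasitemia final) for 96 hours, 37 C in 5% CO2. Growth inhibition scored as decreased luciferase luminescence.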
# CHX counter: counter-screen hit for Shiga toxin inhibitors, cycloheximide. cell reporter, cycloheximide protein synthesis inhibition counterscreen. max response, %. hit rate 12% among 300,000; in the data active = max response mostly above about 13%, no sharp cut-off; inactive = mostly below about 14%; note: read at 38.3 µM for the half of the compounds with a filed dose
# Shiga toxin inh: inhibitors of Shiga toxin in Vero cells; Vero cells, Shiga toxin protein synthesis inhibition reporter; inhibition, % at 38.7 µM; hit rate 9.2% among 290,000; in the data active = inhibition mostly above about 28%, no sharp cut-off; inactive = mostly below about 43%
# SARS PLP yeast: inhibitors of SARS-CoV papain-like protease in yeast; hit rate 0.19% among 330,000; Potency, µM (titrated, usually from 32.9 µM), hits mostly activators; S. cerevisiae expressing SARS-CoV PLpro, growth rescue; calls by dose curve; note: nearly all actives have a fitted effect of over 55% in size
# AMA1-RON2 inh: disrupts binding of P. falciparum AMA1 to RON2; hit rate 0.2% among 360,000; AID 720542; Potency, µM (series often up to 58.2 µM), usual class: inhibitors; AlphaScreen AMA1-biotinylated RON2 peptide binding; note: nearly all actives have a fitted effect of over 45% in size
#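 AMA1 (3D7) with his tag at 25 nM final met compounds first, then biotinylated RON2 peptide at 25 nM; detection used donor plus acceptor beads, 10 µg/mL apiece, read by AlphaScreen after 30 min at room temperature.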
# Pf growth 48h: P. falciparum growth inhibition at 48 hours (one generation). Potency, µM (highest dose often 28.7 µM), hits mostly inhibitors. AID 504832. hit rate 5.9% among 310,000. P. falciparum luciferase growth in erythrocytes, 48 h
#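 Cell-based growth assay: transgenic P. falciparum expressing firefly luciferase, cultured in red cells within RPMI 1640 containing 0.5% w/v Albumax, 24 mM bicarbonate and gentamycin. A drop in luciferase activity indicates inhibition.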
# Numbers stand for hits; 0 = inactive; ? = inconclusive; - = not tested or not shown. Unless noted, calls come from the whole dose curve; as a rule, active = well fitted curve in the direction sought with a large enough effect; inconclusive = small, poorly fitted or top-dose-only effect, or another doubt; inactive = no such curve, though single readings can be large; an effect the other way counts as inactive or inconclusive.
SMILES,Pf growth 96h,CHX counter,Shiga toxin inh,SARS PLP yeast,AMA1-RON2 inh,Pf growth 48h
CN(C)c1ccc(/C=c2\sc3nc(-c4ccccc4)nn3c2=O)cc1,0,0,0,0,-,0
N#Cc1ccc(OCC(=O)Nc2cc(S(=O)(=O)N3CCCCC3)ccc2N2CCCCC2)cc1,?,0,0,0,0,0
O=[N+]([O-])c1ccccc1OCCCn1cnc2ccccc21,2.3µM,34,54,0,0,0
Cc1ccc(C)c(C(=O)COC(=O)c2cccc(N3C(=O)c4c(C)nc5ccccc5c4C3=O)c2)c1,0,46,94,0,0,0
O=C(Nc1cccc(C(=O)N2CCCC2)c1)C1CCCCC1,-,-,-,-,0,-
CCCCNC(=O)c1ccccc1NS(=O)(=O)c1ccc2c(c1)OCCO2,-,0,0,0,0,?
COc1cc(OC)c(/C=N/n2c(C)nnc2C)c(OC)c1,0,0,0,0,0,0
O=C(NCCCn1ccnc1)c1ccncc1,?,0,0,0,0,0
CN1CCN(C(=S)c2cn(CCOc3ccccc3)c3ccccc23)CC1,0,0,0,0,0,0
Cc1ccc2c(CN3CCCCC3)cc(=O)oc2c1C,?,36.1,0,0,0,?
CCC(=O)Nc1ccc(NC(=O)c2cc3ccccc3o2)c(OC)c1,0,27,34,0,0,0
COC(=O)Cc1ccc(NC(=O)c2ccc(NC(=O)c3ccco3)cc2)cc1,?,0,0,0,0,0
COc1cc(/C=N/Nc2ccccc2[N+](=O)[O-])ccc1OC(=O)c1ccccc1F,0,30.6,44.9,0,0,0
CCC1CCCCN1CC(=O)Nc1cc(C)nn1-c1nc(C)cc(C)n1 (centres undefined),0,0,0,0,0,5.2µM
O=C(NC1C=CS(=O)(=O)C1)c1ccccc1 (centres undefined),0,0,0,0,0,0
CC(=O)Nc1nc2ccc(-c3nc4ccccc4o3)cc2s1,0,61,54,0,0,0
OC12CC3C[C@H](C1)C(N1CCOCC1)[C@@H](C3)C2 (some centres undefined),?,0,0,0,0,0
Cc1cccc(/C=N/N2CCN(c3ccccc3)CC2)c1,0,42,73,0,?,0
O=C(Nc1ccc(F)c(F)c1)c1ccco1,0,45,89,0,0,?
CCCN1CCC(=O)N(CCOc2ccccc2)CC1,0,0,0,0,0,0
COc1ccc(NC(=O)CNc2ccccc2C(C)=O)cc1S(=O)(=O)N1CCOCC1,-,-,-,0,0,-
COc1ccc(C(=O)Cn2nnc(-c3ccccc3NC(=O)C3CC3)n2)cc1,?,18,0,0,0,12µM
COC(=O)Cc1ccc(NC(=S)NC2CC2)cc1,0,0,0,0,0,0
CC(C)c1ccc(/C=C/C(=O)Nc2nncs2)cc1,0,48.8,32.9,0,0,0
CCCCC1=CC2=C(c3ccco3)C(=O)C(C)(OC(=O)c3ccc(OC)cc3)C(=O)C2=CN1CCN1CCOCC1 (centres undefined),10µM,0,0,0,0,?
SMILES,Pf growth 96h,CHX counter,Shiga toxin inh,SARS PLP yeast,AMA1-RON2 inh,Pf growth 48h
c1ccc(CC2CCN(c3nc4ccccc4n4nnnc34)CC2)cc1,?,8.5,0,0,0,0
COc1cccc(/C=N/Nc2nn3cnnc3c3ccccc23)c1,0,0,0,0,0,-
COc1cc2c(cc1NC(=O)CSc1ccccc1)oc1ccccc12,0,29,0,0,0,0
CCOC(=O)C1CCCN(C(=O)c2cc(F)cc(F)c2)CC1 (centres undefined),-,-,-,-,0,-
COc1ccccc1N1CCN(C(=O)c2ccc(S(=O)(=O)N3CCCCCC3)cc2)CC1,-,0,0,0,0,?
Cc1ccc(/C=N/NC(=S)NC(C)C)o1,?,0,0,0,0,-
COCCNC(=S)Nc1ccc(N2CCOCC2)c(S(=O)(=O)Nc2ccccc2OC)c1,?,-,-,0,0,?
